Assay results as given in the supplement of paper PMC6555819.

Tests used:
Assay in all cases: PBM binding z-score (relative to random genomic background probes); higher = stronger binding; sequences stand for … in GC…GCGATTGACAGCGTAGAATGAAGG
[1] = test system: PPARg:RXRa DBDmut IVT, anti-RXR (DBD mutation: RXRa K156A/R161A, NR concentration 270 nM, RXRa partner concentration 90 nM)
Procedure, shortened: (§1)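 For binding z-scores, the reference was random background probes on custom Agilent 4×180K protein-binding microarrays. These arrays were incubated 1 h with ligand-free nuclear receptor dimers in PBS pH 7.4, 2% milk, 0.02% Triton X-100, 1 mM DTT, 0.2 mg/mL BSA and 0.4 mg/ml salmon testes DNA. Fluorescence was scanned after antibody detection of each partner (one per run) and regression-normalized.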

[2] = test system: PPARg:RXRa IVT, anti-PPARg (NR concentration 270 nM, RXRa partner concentration 90 nM)
Procedure, shortened: as §1

[3] = test system: PPARg DBDmut:RXRa IVT, anti-PPARg (DBD mutation: PPARg1 K132A/R137A, NR concentration 270 nM, RXRa partner concentration 90 nM)
Procedure, shortened: as §1

[4] = test system: PPARg DBDmut IVT, anti-PPARg (DBD mutation: PPARg1 K132A/R137A, NR concentration 270 nM)
Procedure, shortened: as §1

[5] = test system: PPARg homodimer (NR concentration 180 nM)
Procedure, shortened: as §1

[6] = test system: PXR:RXRa (NR concentration 270 nM, RXRa partner concentration 90 nM)
Procedure, shortened: as §1

[7] = test system: PXR homodimer (NR concentration 270 nM)
Procedure, shortened: as §1

[8] = test system: RARa:RXR (NR concentration 270 nM, RXRa partner concentration 90 nM)
Procedure, shortened: as §1

[9] = test system: RARa homodimer (NR concentration 270 nM)
Procedure, shortened: as §1

[10] = test system: RARb:RXRa (NR concentration 270 nM, RXRa partner concentration 90 nM)
Procedure, shortened: as §1

Sequence	PBM binding z-score [1]	PBM binding z-score [2]	PBM binding z-score [3]	PBM binding z-score [4]	PBM binding z-score [5]	PBM binding z-score [6]	PBM binding z-score [7]	PBM binding z-score [8]	PBM binding z-score [9]	PBM binding z-score [10]
TCAAATAGGTAAATGCTAGGTGAAAGTCCGATCT	3.54	2.47	0.483	0.699	0.99	0.653	0.443	1.16	1.43	0.7
CATACTAGGTCAAGGTCAAAGTCGGTTTGTGCCA	7.56	7.98	3.58	0.96	5.3	5.33	2.51	5.37	2.9	4.96
TCTAGTTGGTCACGGAGGTCATACACGACGGGTA	2.41	3.69	1.98	1.06	2.96	4.57	2.33	4.38	1.78	3.59
TAGCCTAGGTCATTGGGCAAGTATAGTACGCATC	1.66	3.17	0.399	-0.561	1.19	1.64	-0.337	2.38	-0.275	3.66
CAAACTAGGTCAAGATGTCAAAGTCCGCTTCCCG	8.4	8.48	2.81	1.01	2.29	1.86	-0.0603	3.02	0.666	4.12
ATCTCTAGGTAACCAAGTTCAGTCAATGCCGAAC	4.07	3.07	0.988	0.947	1.23	2.3	2.93	1.03	1.01	1.34
TCTCGTAGATCAAGCAGGTTAAGAAAGCCTGAGT	1.63	-0.598	-0.611	-0.106	-0.511	0.225	-0.267	0.111	-0.712	-0.255
CGAACTAGGTCATCCAGGACAGTAAATACATTGA	7.97	8.2	3	3.62	2.26	2.15	1.3	2.69	0.413	3.89
ATCGAGAGGTCGAGGTGAGTATAGAGAAAGGGAA	-0.102	1.75	0.955	0.168	0.817	1.9	-0.0163	2.63	-0.363	3.14
CCTGACAGGTGAAAGGTAACTCAGTCTGGTACGC	2.33	2.82	-0.213	-0.0292	0.546	0.876	-0.396	1.84	0.115	1.3
CCTCGAAGGACAACAGGAGGTCAGAGCTGCCAGA	-0.42	0.185	-0.412	-0.537	1.76	1.94	0.545	2.37	0.491	3.06
TCTAGTAGATCAATAGAGGTTAAGAAAGTGCGCT	1.7	0.843	-0.106	0.138	0.0842	3.18	0.411	1.81	0.23	0.908
TAGCTTAGGTCATTGGGCCAGTATAGTACGCATC	2.21	3.15	0.561	0.108	1.34	1.97	0.132	2.53	0.063	3.72
CAAACTAAGTCACCGGAAGGTCAAAGTCCGCATG	2.44	2.88	0.787	1.14	2.8	3.98	1.63	4.43	1.48	3.46
GCGACTGGGGCATCAGCAGGTTACCAAAACTTAA	3.95	3.39	-1.31	-0.989	0.651	-0.0279	-0.564	0.57	-0.274	0.893
CCTTACGGGTCACTCCAGGTTACAGCATCGGAGT	2.73	4.01	0.164	-0.572	1.91	4.66	0.311	3.94	0.566	3.86
TCATATAGGTGAATGCTAGGTGAAAGTCCGATCT	6.19	5.78	1.9	1.82	1.06	0.532	-0.173	1.33	0.882	1.22
TAGCCTAGGTCATGCGGGCCAGTATCGTGTCGGC	1.85	2.82	-0.0878	-0.59	0.211	1.41	-0.532	2	-0.99	3.49
GCGACTGGGGCAAAGCAGGTTATCATAAGGTTGG	4.56	3.61	-0.685	-0.693	-0.345	0.44	-0.841	0.549	-0.943	0.894
GCATATAGGTAATACAAGGTGAAAGTTCGATTGT	3.93	3.61	1.22	1.17	1.2	1.86	0.639	2.6	1.1	0.778
TCGAGTAGGTTAGTCTGGGCATTCAGCCAACATA	1.92	1.79	-0.593	-0.623	-0.00252	-0.302	-0.724	-0.271	-0.668	-0.185
TCTTGTAGATCAATAGAGCTTAAGAAAGTGCGCT	1.24	0.112	-0.281	0.00059	-0.672	-0.158	-0.534	-0.251	-1.02	-0.557
ATCTCTACGTAAGACTCAGTTCAGTGAAGAACGC	-0.086	0.118	0.872	1.57	0.776	1.09	1.22	0.208	0.199	0.279
GCTGCTAGGTCAACAGATGGTCAGCTAAAGCTCG	4.44	3.68	-0.0685	-0.727	1.6	1.22	-0.762	2.23	-0.595	3.97
